High-throughput results as filed in PubChem BioAssay.
aSyn UTR act – Activators working through SNCA 5'UTR binding (MLPCN). actives 7.1% (n = 300,000). activity score, % (tested at 7.5 µM), hits read low. AID 1814. alpha-synuclein 5'UTR reporter, activators screen; in the data active = activity score below about -60%
The depositor's hits bear a star. Only a sample is shown.

SMILES	aSyn UTR act
Cc1ccc(C(=O)CCC(=O)Nc2ncccc2O)cc1	-70.4*
CC(=O)c1cccc(NC(=S)NC(=O)c2ccc(C)cc2)c1	-83.1*
COc1cccc(N(C(=O)c2cccs2)c2nc3ccccc3s2)c1	-154.3*
COc1ccc(C(=O)c2ccc(N(C)C)cc2)c2ccccc12	73.8
COc1cc(/C=c2\sc3n(c2=O)CCCN=3)ccc1O	-101.8*
c1ccc(CNc2ncnc3c2oc2ccccc23)nc1	-171.4*
COc1cc(/C=N/Nc2nc3ccccc3s2)cc([N+](=O)[O-])c1O	-100.3*
CS(=O)(=O)Nc1ccc(C(=O)Nc2ccc3ccccc3c2)cc1	-213.6*
CC(=O)c1ccccc1NC(=O)c1ccc2c(c1)NC(=O)C(C)S2 (centres undefined)	-135.0*
NS(=O)(=O)c1ccc(NC(=O)Nc2ccc3c(c2)OCO3)cc1	-117.8*
Cc1ccc(C(=O)Nc2nc3ccccc3[nH]2)cc1	68.1
COc1ccc(S(=O)(=O)N2CCN(C(=O)c3ccc([N+](=O)[O-])o3)CC2)cc1	-78.2*
COc1cc(/C=N/N2CCN(C3c4ccccc4-c4ccccc43)CC2)ccc1O	-63.4*
Cc1cccc(NC(=O)C2COc3ccccc3O2)n1 (centres undefined)	-71.0*
Cc1ccc(C(=O)NC(=S)Nc2cccc3nsnc23)cc1	-100.5*
O=C(NC1CCCCC1)c1cc2cc(Br)ccc2o1	-138.3*
O=[N+]([O-])c1ccc(F)cc1OCc1nc(-c2cccs2)no1	-177.2*
COc1ccccc1-c1nnc(SCC(=O)OC(C)C)o1	-82.7*
CC(=O)N=C(N)Sc1nc2ccccc2[nH]1	-134.9*
CCOC(=O)c1c(NC2OC(=O)c3c2ccc(OC)c3OC)sc(C(=O)OC(C)(C)C)c1C (centres undefined)	-79.5*
Cc1ccccc1-c1nc(-c2ccccn2)no1	95.0
Cc1ccc(C2CC(c3ccco3)=NN2S(C)(=O)=O)cc1 (centres undefined)	-62.6*
Cc1ccc(OCC(=O)Nc2ccc(F)cc2)cc1C	-74.1*
CC(=O)Oc1ccc(-c2csc(Nc3cccc(C)n3)n2)cc1	-250.1*
N#C/C(=C\c1ccc(OCc2ccc(F)cc2)cc1)C(=O)Nc1cccc(C(=O)O)c1	-107.6*
SMILES	aSyn UTR act
COc1ccc2c(C(=O)CN3CCC(C)CC3)c[nH]c2c1	-76.0*
O=C(CSc1nccn1-c1ncc(C(F)(F)F)cc1Cl)c1ccc(Br)cc1	-194.6*
CCN1CCN(c2cc(C)c3cc(NC(=O)CCC(=O)N4CCN(c5ccccc5OC)CC4)ccc3n2)CC1	-62.4*
Cc1cc(/C=C2/C(=O)N(C)C(=S)N2C)ccc1N1CCCC1	-212.4*
Cc1ccc(C(=O)Nc2sc(C)c(-c3ccccc3)c2C(N)=O)cc1[N+](=O)[O-]	-81.1*
O=C(Nc1cccs1)Nc1ccc(F)cc1F	-119.1*
Cc1cc(=O)oc2cc(NC(=O)c3ccccc3Cl)ccc12	-201.3*
CC(=O)N(C)c1ccc(N=NC2C(=O)N(C(N)=S)N=C2C)cc1 (centres undefined)	-92.9*
CCCC/C(=N\NC(=O)c1ccc(Br)o1)c1ccccc1	-68.9*
Cc1ccccc1N=Nc1ccc(O)c2ncccc12	54.3
O=C(O)c1cccc(N/N=C/c2cn(-c3ccccc3)nc2-c2cccs2)c1	-68.5*
O=C(CSc1nnc(NC(=O)c2ccccc2F)s1)NCc1ccco1	-79.8*
O=[N+]([O-])c1ccccc1Nc1nc(-c2cccnc2)cs1	-91.1*
O=C(Nc1ccc(F)cc1)NC1CCCCCCC1	-96.3*
c1ccc(Nc2cccc(Nc3ccccc3)n2)cc1	-125.0*
CNC(=O)c1ccsc1NC(=O)c1sc2ccccc2c1Cl	-168.5*
Cc1nc(NC(=O)c2ccccc2)sc1Cc1ccc2c(c1)OCO2	-68.7*
CCOC(=O)c1c(C)c(C(=O)Nc2ccc(N(C)C)cc2)c(C)n1CC	-82.0*
O=C(Nc1ccc(NC(=O)c2ccco2)cc1)c1ccco1	-109.3*
COc1ccc(-c2cc3nc4ccccc4n3c(N)c2C#N)cc1	-128.1*
Cc1ccc(C(=O)COc2ccccc2N2C(=O)c3ccccc3C2=O)cc1	-127.5*
Cc1[nH]c2ccccc2c1C(=O)/C=C\c1ccccc1Cl	-313.7*
CCc1ccc(CCC(=O)Nc2ccc(Cl)cc2)o1	-66.8*
Nc1nonc1-n1nnc(C(=O)N/N=C/c2cc(Br)ccc2O)c1CNc1ccccc1	70.2
CCC(=O)C1CCCN(C(=O)CCc2nnc(-c3ccc(C(C)=O)s3)o2)C1 (centres undefined)	-87.7*
SMILES	aSyn UTR act
O=C(NCc1ccccc1F)c1ccc2c(c1)OCCO2	-79.9*
CC1CCN(Cc2c(C(=O)N/N=C/c3cc(Br)ccc3O)nnn2-c2nonc2N)CC1	77.1
O=C(Nc1ccc(F)cc1F)c1ccc2ncsc2c1	-120.0*
COc1cc(/C=C/c2nc3ccccc3s2)cc(OC)c1O	-69.1*
CC1C/C(=C/c2ccncc2)C(=O)/C(=C/c2ccncc2)C1 (centres undefined)	-106.6*
CN=c1scc(-c2ccco2)n1/N=C/c1ccc(O)c(O)c1	-242.0*
